# PubChem BioAssay AID2314 (National Center for Advancing Translational Sciences (NCATS), 2010)
# “And” between values parts separate entries of the source, which are not always exact repeats. Equal entries are not always repeated. Out of some 300,000 compounds screened, about 37,000 (12%) were called active. Rule as the data show it: active = max response mostly above about 13% (no sharp cut-off); inactive = mostly below about 14%. The entries come from a sample that favours actives as a whole.
# Assay: Cycloheximide Counterscreen for Small Molecule Inhibitors of Shiga Toxin; also: read at 38.3 µM for the half of the compounds with a filed dose; 0% is about no effect
# Conditions: cell reporter, cycloheximide protein synthesis inhibition counterscreen; active compounds read high
row,Structure (SMILES),max response
1,O=C(C1=C[C@H](c2ccc(C(F)(F)F)cc2)C[C@H](OCc2ccc(CO)cc2)O1)N1CCN(Cc2ccccc2)CC1,-1.19% (inactive)
2,CCOc1ccc(OCC)c(NC(=O)CCS(=O)(=O)c2ccc(C)cc2)c1,-3.4% (inactive)
3,O=C(CCC1CCN(C(=O)c2cccc(Cl)c2F)CC1)Nc1ccccc1,3.41% (inactive)
4,Cc1nc(Cl)c(C#N)c2c1CCCC2,4.78% (inactive)
5,CN(C)c1ccc(/C=C2\NC(=S)N(Cc3ccccc3)C2=O)cc1,16.3% (active)
6,CCOc1ccc(C(O)Cc2nc3ccccc3n2C)cc1 (configuration not stated),22.1% (active)
7,C/C(=N\c1nc2ccccc2n1C)c1cc(Cl)ccc1O,-3.14% (inactive)
8,Cc1ccc(N=Cc2c(O)n(-c3nccs3)c(=O)c3ccccc23)c(C)c1,0.787% (inactive)
9,Cc1nnc2n1N=C(c1ccccc1)CS2,-4.21% (inactive)
10,Cc1[nH]n(-c2cccc(Cl)c2)c(=O)c1-c1ccc(Cl)cc1,12.1% (inactive)
11,O=C(Nc1ccc(F)cc1)c1cc2c(s1)CCCC2,34.8% (active)
12,CCOc1ccc(/C(O)=C2\C(=O)C(=O)N(c3ccc(OC)cc3)C2c2ccccc2[N+](=O)[O-])cc1 (configuration not stated),45.2% (active)
13,Cc1cccc(OCC(O)CN2CCN(CCN3C(=O)c4cccc5cccc(c45)C3=O)CC2)c1C (configuration not stated),-8.1% (inactive)
14,O=C1/C(=C/c2cccs2)SC(=S)N1C1CCS(=O)(=O)C1 (configuration not stated),-0.776% (inactive)
15,CCOC(=O)c1c(NC(=O)CCCN2CCOCC2)sc2c1CC(C)(C)OC2,12.6% (inactive)
16,COc1ccc(/C=C2\SC(=N)N(c3ccc(F)cc3)C2=O)cc1,-4.26% (inactive)
17,CCn1cc(C(=O)NCCO)c(=O)c2cc(F)c(N3CCN(C)CC3)cc21,1.78% (inactive)
18,Cc1c(NC(=O)Nc2cccc([N+](=O)[O-])c2)c(=O)n(-c2ccccc2)n1C,3.26% (inactive)
19,COc1ccc(CCNC(=O)C2CC3Cn4c(nc5cc(C)c(C)cc54)C3N2C)cc1 (configuration not stated),-2.66% (inactive)
20,O=C(OCCN1C(=O)c2ccccc2C1=O)Oc1ccccc1,-5.45% (inactive)
21,CC(C)[C@@H]1COC(c2cccc(C3=N[C@H](C(C)C)CO3)c2)=N1,33.7% (active)
22,COc1ccc2c(c1)C(SCC(=O)NCc1ccccc1)CC(C)(C)O2 (configuration not stated),-3.58% (inactive)
23,CCN(CC)c1ccc(NC(=O)CCc2nnc3ccc(N4CCCCC4)nn23)c(C)c1,-1.8% (inactive)

row,Structure (SMILES),max response
1,CC(CCc1ccc(O)cc1)NCc1ccc(Cl)cc1Cl (configuration not stated),0.267% (inactive)
2,CCOc1ccc(N(CC(=O)Nc2cccc(OC)c2)S(C)(=O)=O)cc1,27.2% (active)
3,COC(=O)c1ccccc1NS(=O)(=O)c1ccc2[nH]c(=O)[nH]c2c1,-1.95% (inactive)
4,CC(C)(C)NC(=O)NCc1ccco1,-1.96% (inactive)
5,CCN1C(=O)/C(=C2/Sc3ccccc3N2CCCS(=O)(=O)O)SC1=S,-1.1% (inactive) and 2.76% (inactive)
6,Cc1ccc(S(=O)(=O)N2CCN(C(=O)c3cccs3)CC2)cc1,-2.84% (inactive)
7,O=C(Cc1ccc(Cl)c(Cl)c1)Nc1ccc(SC(F)F)cc1,32.1% (active)
8,COC(=O)CCCCCN1C(=O)NC(c2ccc(-c3ccccc3)cc2)C(C(=O)OCc2ccccc2)=C1C (configuration not stated),-3.62% (inactive)
9,COc1cc(CNCc2ccc(OC)c3ccccc23)cc(OC)c1OC,-1.1% (inactive)
10,Cc1ccc(S(=O)(=O)N(C)C)cc1NC(=O)C1Cc2ccccc2CN1C(=O)c1ccco1 (configuration not stated),-2.92% (inactive)
11,CC(C)(C)C(=O)/C(C#N)=C/c1ccc(O)cc1,8.63% (inactive)
12,C#CCOc1ccc(/C=C2/C(=O)NN(c3ccccc3)C2=O)cc1OC,-3.05% (inactive)
13,O=c1c2ccccc2[nH]c(=S)n1CCN1CCC(=C(c2ccc(F)cc2)c2ccc(F)cc2)CC1,-1.14% (inactive)
14,CN1C(=O)c2cccc3c(N)ccc(c23)C1=O,-4.64% (inactive)
15,COc1ccc(C(=O)CCc2ccccc2O)c(OC)c1,32.7% (active)
16,Cn1c(Cc2cccs2)nnc1SCC(=O)Nc1ccccc1,-0.893% (inactive)
17,Cc1cc(C)c(C#N)c(SCc2ccccc2C(=O)O)n1,-3.7% (inactive)
18,Cc1c(Cl)cnc(NC(=O)COC(=O)c2ccc(S(=O)(=O)NCc3ccco3)cc2)c1Cl,-0.376% (inactive)
19,CCCCOC(=O)Nc1nnc(CC(=O)NCc2ccccc2)s1,-2.89% (inactive)
20,COc1ccc(CN(C)C(=S)Nc2ccc(Cl)cc2Cl)cc1,-0.677% (inactive)
21,COc1cccc(C(=O)c2cc3ccc(O)cc3oc2=O)c1,7.25% (inactive)
22,CC(C)c1cc(NCc2ccccn2)n2c(nc3ccccc32)c1C#N,9.39% (inactive)
23,O=C(CSc1ccc(-c2ccc(F)cc2)nn1)Nc1ccc2c(c1)OCCO2,10.9% (inactive)

row,Structure (SMILES),max response
1,CC(C)=C(NC(=O)c1ccco1)C(=O)NCCc1nc2ccccc2[nH]1,-2.53% (inactive)
2,Cc1ccc(OCC(=O)Nc2ccc(-c3nc4ncccc4o3)cc2)cc1,-0.121% (inactive)
3,C1=C(CCNc2ncnc3c2cnn3-c2ccccc2)CCCC1,34.6% (active)
4,Cc1ccc(-c2nc(C)sc2CC(=O)OCC(=O)Nc2c(F)cccc2F)cc1,1.62% (inactive)
5,CC(C)c1ccc(C(=O)OC2CCOC2=O)cc1 (configuration not stated),6.8% (inactive)
6,CCc1nnc(NC(=O)CCCSc2nc3ccccc3[nH]2)s1,-1.42% (inactive)
7,O=C(CNC(=O)c1ccccc1F)c1ccc(Br)cc1,57.7% (active)
8,O=C(Nc1ccc(Cl)cn1)Nc1cccs1,47.7% (active)
9,CN1CCN(/N=C2/C(=O)Nc3ccc([N+](=O)[O-])cc32)CC1,9.26% (inactive)
10,Cc1cc(C(=O)NC2CCCc3c2cnn3-c2cccc(C)c2C)c(C)o1 (configuration not stated),0.915% (inactive)
11,Cc1ccc(S(=O)(=O)NCc2ccc(C(=O)NC3CCC(C)CC3)cc2)cc1 (configuration not stated),-10.9% (inactive)
12,CC(=O)N1c2ccc(S(=O)(=O)N3CCC(C(=O)NCc4ccc(F)cc4)CC3)cc2CC1C (configuration not stated),-3.6% (inactive)
13,O=C(CCCCCNC(=O)c1ccccc1)N/N=C/c1ccccc1,13.5% (inactive)
14,COc1ccc2nc(SCc3ccccc3)nc(C)c2c1,55.9% (active)
15,O=S(=O)(c1cc(Cl)ccc1Cl)N1CCN(Cc2ccco2)CC1,-2.5% (inactive)
16,COc1cc(OC)cc(-c2nc(=S)n3ccsc3n2)c1,-1.36% (inactive)
17,COc1ccc(OC)c(C(=O)c2ccc(C(=O)O)cc2)c1,5.22% (inactive)
18,CC(C)CNC(=O)C(=O)Nc1ccc(N(C)C)cc1,38.6% (active)
19,CN(Cc1ccccc1)C(=O)COc1ccccc1,41.1% (active)
20,COc1ccccc1CN1CCN(Cc2cc(OC)c(OC)cc2OC)CC1,3.57% (inactive)
21,Cc1ccc(Cn2ccc(NC(=O)C3C4CCC(C4)C3C(=O)O)n2)cc1 (configuration not stated),1.94% (inactive)
22,S=c1[nH]nc(-c2cc(-c3ccsc3)n[nH]2)n1-c1ccccc1,6.52% (inactive)
23,CCN1CCN(C(=O)CCN2C(=O)c3ccccc3C2=O)CC1,-1.33% (inactive)

row,Structure (SMILES),max response
1,CCCc1c(C(=O)Nc2ccc(F)cc2)cnn1-c1ccccc1,33.4% (active)
2,COC(=O)c1[nH]c2ccc(Br)cc2c1NC(=O)Oc1ccccc1,47% (active)
3,CCc1nc2ccccc2c(C(=O)OC2CCCCC2=O)c1C (configuration not stated),8.91% (inactive)
4,Cc1nnc(Sc2nc3c(c(=O)[nH]c(=O)n3C)n2Cc2ccccc2)s1,-5.79% (inactive)
5,CCOC(=O)C(C)n1cnc2c(nnn2-c2ccc(F)cc2)c1=O (configuration not stated),8.68% (active)
6,O=C(NCc1cccc(CNC(=O)Nc2cccc(O)c2)c1)Nc1cccc(O)c1,-1.08% (inactive)
7,Cc1nnc(SCc2cccc(Cl)c2)n(N)c1=O,8.39% (inactive)
8,CC(C)(C)C1CCC(C(=O)Nc2cccnc2)CC1 (configuration not stated),-2.39% (inactive)
9,O=C(CN1CCN(S(=O)(=O)c2ccc(F)cc2)CC1)NC1CC1,1.9% (inactive)
10,COc1ccc(S(=O)(=O)Nc2ccccc2C(=O)N2CCCC2)cc1C,-0.906% (inactive)
11,COc1ccc(S(=O)(=O)N2CCC(C(=O)N3CCCC3)CC2)cc1C,-13.9% (inactive)
12,CC(C)(C)OC(=O)CNC(=O)c1[nH]cnc1C(=O)N[C@@H](Cc1ccccc1)C(=O)OCc1ccccc1,-1.14% (inactive)
13,C/C(=N\NC(=O)Cc1ccccc1[N+](=O)[O-])c1cccnc1,-0.525% (inactive)
14,CC(Sc1nc(-c2ccccc2)cc(C(F)(F)F)n1)C(=O)Nc1ccc2c(c1)OCO2 (configuration not stated),-1.84% (inactive)
15,Cc1ccccc1C(=O)N1CCN(c2ccc(NC(=O)c3cccs3)cc2)CC1,-1.82% (inactive)
16,COc1ccc([N+](=O)[O-])cc1N(CC(=O)Nc1ccccc1C(=O)N1CCOCC1)S(C)(=O)=O,-2.31% (inactive)
17,Cc1ccc2nc(C)cc(N/N=C/c3ccc(F)cc3)c2c1,-2.09% (inactive)
18,CC1CCN(S(=O)(=O)c2ccc3c(c2)n(C)c(=O)n3C)CC1,2.78% (inactive)
19,Cc1cccc(C)c1NC(=S)N(Cc1cccnc1)Cc1ccccc1Cl,-3.98% (inactive)
20,CCn1ccnc1CN(C)C(=O)c1ccc2nc(Cc3ccc(OC)cc3)oc2c1,-0.601% (inactive)
21,O=C(Nc1cccnc1)c1noc2c1CCCCC2,32.5% (active)
22,Cc1ccc(NC(=O)CN2C(=O)NC(C)(c3ccc(Cl)cc3)C2=O)c(Br)c1 (configuration not stated),-5.49% (inactive)
23,COC(=O)c1cccnc1NC(=S)NC(C)C,3.9% (inactive)
